# PMC5540273 (PLoS ONE, 2017)
# pKd: −log10 of the molar value.
# 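Further: kd values determined as follow-up on hits from a single-replicate KINOMEscan panel screen.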
compound,measurement,setting,value
CCCc1ccc(S(=O)(=O)NC2CCN(c3ccnc(Nc4ccc(F)cc4)n3)C2)cc1 (stereo not shown) [GSK1379715],pKd,NEK1,< 5.00
CCn1c(-c2ccccn2)nc2cnccc21 [SB-736398],pKd,NEK1,< 5.00
CSc1nn2c(=O)cc(N3CCOCC3)nc2n1Cc1cccc(C(F)(F)F)c1C [GSK2363608],pKd,NEK2,< 5.00
O=C(O)COc1ncnc2cc(-c3ccc4[nH]ncc4c3)sc12,pKd,NEK3,6.68
Cn1ccc2ncnc(Oc3ccc(Nc4nc5ccccc5[nH]4)cc3)c21,pKd,NEK4,< 5.00
COc1cc(Nc2nccc(N3CCC(NC(=O)Nc4cc(C)ccc4C)C3)n2)cc(OC)c1OC (stereo not shown) [GSK1379762],pKd,NEK5,5.64
COc1ccc(CNC(=O)NC2CCN(c3ccnc(Nc4cc(OC)c(OC)c(OC)c4)n3)C2)cc1 (stereo not shown) [GSK1379748],pKd,NEK5,6.14
Nc1ncnc2[nH]c(-c3ccccc3)nc12 [AH5015],pKd,PAK3,< 5.00
O=C1NC(=O)C(N2CCc3ccccc32)=C1c1ccccc1Cl [SB-373598],pKd,PAK3,< 5.00
CS(=O)(=O)c1ccc(-c2nc3n(c2-c2ccncc2)CCC3)cc1 [SKF-105942],pKd,PAK6,< 5.00
